A short description of experiment [1]: NCI Yeast Anticancer Drug Screen. Data for the rad50 strain (AID 155).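 Further: 0% = growth of vehicle-only cultures of the same strain.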 The settings on record: S. cerevisiae rad50 strain growth inhibition, hits give high values; at 50.0 µM unless noted. The method, boiled down: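 Growth of the mutant yeast was measured after compound exposure and referenced to vehicle-treated cultures.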
Experiment [2] can be described thus: NCI Yeast Anticancer Drug Screen. Data for the mec2-1 strain (AID 157). The settings on record: S. cerevisiae mec2-1 strain, hits give high values; at 50.0 µM unless noted. In outline: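 Yeast mec2-1 mutant treated with compound. Readout: growth inhibition vs vehicle controls.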
Experiment [3] is described as follows: NCI Yeast Anticancer Drug Screen. Data for the sgs1 mgt1 strain (AID 161).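 Further: 0% = growth of cultures given vehicle only.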 The following applies: S. cerevisiae sgs1 mgt1 strain, hits give high values; at 50.0 µM unless noted. The method, boiled down:
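Read-out: growth inhibition vs vehicle controls. Cells: mutant yeast strain deficient in DNA damage repair.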

Experiment [4] in a line: NCI Yeast Anticancer Drug Screen. Data for the cln2 rad14 strain (AID 165).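 Further: 0% = growth equal to vehicle treated cultures.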 The following applies: S. cerevisiae cln2 rad14 strain, hits give high values; at 50.0 µM unless noted. In outline:
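cln2 rad14 yeast strain; compound exposure; growth inhibition read vs vehicle controls.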

Experiment [5] can be described thus: NCI Yeast Anticancer Drug Screen. Data for the bub3 strain (AID 167). The following applies: S. cerevisiae bub3 mutant strain, hits give high values; at 50.0 µM unless noted. In outline: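 Whole-cell yeast assay. The mutant strain was incubated with compounds, and growth inhibition was determined by comparison with vehicle-treated cells.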
Experiment [6] in a line: NCI Yeast Anticancer Drug Screen. Data for the mlh1 rad18 strain (AID 175). The following applies: S. cerevisiae mlh1 rad18 strain growth inhibition, hits give high values; at 50.0 µM unless noted. The method, boiled down: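 Yeast w/ defined DNA-repair lesions; compound exposure; growth vs vehicle controls → % inhibition.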

We go through 21 molecules from PubChem BioAssay (NCI).

Each structure is given as a SMILES string. The panel holds about 79,000 compounds, 15% with a hit somewhere; the sample as a whole holds those more often. Unmarked numbers belong to inactive results. Active and inactive are the calls of the source. No stated cut-off is given here; in the data, active means growth inhibition above about 70%; inactive means the rest.

With `Cc1cccc(Nc2nc(C)nc3[nH]cc(-c4ccccc4)c23)c1`, the growth inhibition in experiment [1] is -14.7%; in experiment [2], -12.6%; in experiment [3], -10.9%; in experiment [4], -53.2%; in experiment [5] it was -15.5%; in experiment [6], -7.95%.

As to `O=C1c2ccccc2S(=O)(=O)c2c1cccc2[N+](=O)[O-]`, the growth inhibition in experiment [1] is 14.1%; in experiment [2], -15.4%; in experiment [3], 3.6%; in experiment [4], 5.3%; in experiment [5], -4.7%; in experiment [6], 15.7%.

Take `FC(F)(F)C1CCCCC1[Si](C1CCCCC1C(F)(F)F)C1CCCCC1C(F)(F)F` (stereo unspecified): the growth inhibition was 32.8% in experiment [1]; -11.2% in experiment [2]; 13.7% in experiment [3]; 10.5% in experiment [4]; -5.55% in experiment [5]; 5.7% in experiment [6].

Consider `CC(=O)Nc1cccc(N=Cc2ccc(N(CCOS(C)(=O)=O)CCOS(C)(=O)=O)cc2C)c1`, for which the growth inhibition in experiment [1] was 73.8% (active); in experiment [2], 70.5% (active); in experiment [3], 40.4%; in experiment [4], 22.9%; in experiment [5] it was 13.8%; in experiment [6], 93.2% (active).

For the molecule `O=C(OC(c1ccccc1)C(c1ccccc1)N1CCOCC1)c1ccc([N+](=O)[O-])cc1` (stereo unspecified), the growth inhibition was 54.8% in experiment [1]; 8.3% in experiment [2]; 55.4% in experiment [3]; -4.9% in experiment [4]; 17.1% in experiment [5]; 54.6% in experiment [6].

Take `CCCCN1CC(=O)N2CCCC(c3ccccc3)N2C(=O)C1` (stereo unspecified): the growth inhibition in experiment [1] is 7.55%; in experiment [2], -0.95%; in experiment [3], 17.6%; in experiment [4], 15.4%; in experiment [5], 10.5%; in experiment [6], -3.5%.

In the case of `Cn1nnn(Cc2ccccc2)/c1=N/C(=S)Nc1ccccc1`, the growth inhibition in experiment [1] is -11.6%; in experiment [2], -6.75%; in experiment [3], -4.05%; in experiment [4], -7.45%; in experiment [5], 3.1%; in experiment [6] it was -21.4%.

Regarding `CCOC(=O)CSc1nc(-c2ccccc2)c(C#N)c(=O)[nH]1`, the growth inhibition in experiment [1] was 3.05%; in experiment [2] it was 1.2%; in experiment [3], -5.4%; in experiment [4], 13.2%; in experiment [5], 2.6%; in experiment [6], -61%.

`CC(C)c1ccc(/C(C(=O)O)=C(\O)C(=O)O)cc1`: the growth inhibition is -14.4% in experiment [1]; -7.25% in experiment [2]; -15.4% in experiment [3]; 29.9% in experiment [4]; -31.6% in experiment [5]; -7.45% in experiment [6].

Regarding `CC(C)CCN`, the growth inhibition is 2.75% in experiment [1]; 8.9% in experiment [2]; -3.35% in experiment [3]; 19.1% in experiment [4]; 3.3% in experiment [5]; 30.2% in experiment [6].

As to `O=C1CSC(c2c[nH]c3ccccc23)N1c1ccc(Cl)cc1` (stereo unspecified), the growth inhibition was -33.9% in experiment [1]; -25.5% in experiment [2]; -46.2% in experiment [3]; -3.55% in experiment [4]; -28.9% in experiment [5]; -30.4% in experiment [6].

For the molecule `CC(=O)Nc1ccn(C2OC(CO)C(O)C2O)c(=O)n1` (stereo unspecified), the growth inhibition was -3.6% in experiment [1]; 26.9% in experiment [2]; 0.05% in experiment [3]; 31.1% in experiment [4]; -11.6% in experiment [5]; 8.3% in experiment [6].

As for `CCCN=C(N)C(C)=O`, the growth inhibition in experiment [1] is 5.85%; in experiment [2] it was -4.9%; in experiment [3], -11.1%; in experiment [4], 4.85%; in experiment [5], 15.2%; in experiment [6], 2.1%.

As to `COC(=O)NCC1OCC2OC(C)(C)OC12` (stereo unspecified), the growth inhibition was 14.8% in experiment [1]; 3.25% in experiment [2]; -10.9% in experiment [3]; -62.5% in experiment [4]; 14.8% in experiment [5]; 9.35% in experiment [6].

Take `O=c1[nH]c(C(F)(F)F)c([N+](=O)[O-])c(=O)[nH]1`: the growth inhibition in experiment [1] is -40.9%; in experiment [2] it was -22.4%; in experiment [3] it was 1.6%; in experiment [4] it was -26.4%; in experiment [5], -1.9%; in experiment [6], -4.7%.

On to `COC1/C=C/OC2(C)Oc3c(C)c(O)c4c(c3C2=O)C(=O)C([N+](=O)[O-])=C(NC(=O)C(C)=C/C=C\C(C)C(O)C(C)C(O)C(C)C(OC(C)=O)C1C)C4=O` (stereo unspecified), for which the growth inhibition in experiment [1] was 21.7%; in experiment [2], 10.4%; in experiment [3] it was 29.4%; in experiment [4] it was 19.6%; in experiment [5] it was 24.4%; in experiment [6], 29.6%.

Take `CC1CN(CCO)CCN1Cc1ccccc1` (stereo unspecified): the growth inhibition in experiment [1] was -12.6%; in experiment [2], -12.3%; in experiment [3], -16.6%; in experiment [4] it was -5.1%; in experiment [5], -12.6%; in experiment [6], -5.8%.

On to `Cc1ccc(S(=O)(=O)N(C)CCCC#N)cc1`, for which the growth inhibition was -11.4% in experiment [1]; -16.3% in experiment [2]; 6.2% in experiment [3]; -3.1% in experiment [4]; -6.6% in experiment [5]; -19.6% in experiment [6].

On to `Cc1n[nH]c(=O)n1/N=C/c1ccncc1`, for which the growth inhibition in experiment [1] is 8.45%; in experiment [2], 6.95%; in experiment [3], -6%; in experiment [4], -17%; in experiment [5] it was -4.35%; in experiment [6] it was 7%.

For `Cc1ccc2oc3c(ccc(=O)n3C)c(=O)c2c1`, the growth inhibition in experiment [1] is 28.6%; in experiment [2] it was 7.1%; in experiment [3] it was -17.6%; in experiment [4], -22.1%; in experiment [5], -35.5%; in experiment [6], -59.3%.

Turning to `Cc1ccc2sccc(=O)c2c1`, the growth inhibition in experiment [1] is 1.05%; in experiment [2], -2.1%; in experiment [3], -8.95%; in experiment [4], -12.8%; in experiment [5], -5.95%; in experiment [6] it was 7.6%.
